# Experimental data reported in article PMC4336329 (PLoS ONE, 2015).
# Out of some 310,000 compounds screened, about 2,200 (0.71%) showed an effect of 50% or more. Effects have a minus sign here. The entries come from a sample that favours strong results as a whole.
# Target: human ether-à-go-go-related gene (hERG) potassium channel (human, UniProt Q12809)
# Assay: primary screen, population patch clamp on CHO cells stably expressing hERG; higher = less effect of the substance
# human ether-à-go-go-related gene (hERG) potassium channel, sequence (Q12809 whole entry, looked up): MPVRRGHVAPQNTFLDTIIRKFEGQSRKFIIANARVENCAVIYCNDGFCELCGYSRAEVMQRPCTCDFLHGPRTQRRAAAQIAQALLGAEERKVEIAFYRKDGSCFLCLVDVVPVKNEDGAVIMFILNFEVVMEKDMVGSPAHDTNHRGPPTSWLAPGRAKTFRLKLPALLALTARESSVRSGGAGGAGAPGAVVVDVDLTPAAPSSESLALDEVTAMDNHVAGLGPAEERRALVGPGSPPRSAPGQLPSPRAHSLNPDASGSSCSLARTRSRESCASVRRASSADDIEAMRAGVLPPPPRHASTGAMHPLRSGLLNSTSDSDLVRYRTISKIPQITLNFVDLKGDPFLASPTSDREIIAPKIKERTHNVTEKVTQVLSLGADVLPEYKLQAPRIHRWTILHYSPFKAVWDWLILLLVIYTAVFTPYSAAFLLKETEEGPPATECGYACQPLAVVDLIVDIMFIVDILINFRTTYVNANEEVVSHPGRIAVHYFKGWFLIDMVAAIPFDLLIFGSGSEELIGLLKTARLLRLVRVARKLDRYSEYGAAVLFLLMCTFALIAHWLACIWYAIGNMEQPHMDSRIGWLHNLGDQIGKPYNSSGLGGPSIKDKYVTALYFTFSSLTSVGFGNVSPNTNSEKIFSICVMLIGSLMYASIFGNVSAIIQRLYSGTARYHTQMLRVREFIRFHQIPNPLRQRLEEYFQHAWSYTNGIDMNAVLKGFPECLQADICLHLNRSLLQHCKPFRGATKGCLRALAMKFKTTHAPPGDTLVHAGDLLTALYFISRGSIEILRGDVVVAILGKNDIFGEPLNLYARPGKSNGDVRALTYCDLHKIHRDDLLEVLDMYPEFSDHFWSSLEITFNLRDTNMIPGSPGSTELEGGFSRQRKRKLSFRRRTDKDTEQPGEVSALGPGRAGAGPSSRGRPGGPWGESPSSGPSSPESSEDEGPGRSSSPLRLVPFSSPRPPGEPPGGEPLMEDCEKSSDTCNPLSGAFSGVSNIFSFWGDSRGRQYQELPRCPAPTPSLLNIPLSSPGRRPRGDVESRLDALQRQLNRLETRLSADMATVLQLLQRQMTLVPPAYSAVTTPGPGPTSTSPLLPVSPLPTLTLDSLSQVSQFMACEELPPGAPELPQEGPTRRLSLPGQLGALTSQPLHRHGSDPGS
row,Compound,"hERG current change (%, negative = inhibition) at 1uM"
1,CCc1ccccc1NC(=O)CN1CCN(C(=O)C2CCN(C(=O)/C=C/c3ccccc3)CC2)CC1,-74.5%
2,NS(=O)(=O)c1ccc(NC(=O)CSc2nc(Nc3ccccc3)nc(N3CCOCC3)n2)cc1,24.9%
3,Cn1c(SCC(=O)NCCN2C(=O)CSC2=O)nc2ccccc2c1=O,7.27%
4,Cc1n[nH]c(=O)nc1N/N=C/c1cccs1,14.8%
5,N=c1c(C(=O)NCCc2ccccc2)cc2c(=O)n3ccccc3nc2n1CCCN1CCOCC1,-77.8%
6,COCc1ccc(CN2CCCC(CCC(=O)NCc3cccc(OC)c3)C2)o1 (centres unmarked),11%
7,COC(=O)c1cc(S(=O)(=O)N2CCCCCC2)c[nH]1,12.4%
8,COc1ccc(NC(=S)N2CCNC(=O)C2CC(=O)Nc2cccc(Cl)c2C)cc1 (centres unmarked),-5.98%
9,CC(=O)N1CCN(c2ccccc2NC(=O)c2cc(Br)ccc2Cl)CC1,-27%
10,CSc1ccccc1C(=O)N1CCN(S(=O)(=O)c2sc(C(=O)O)c(C)c2C(=O)O)CC1,0.019%
11,COc1cccc(OC)c1C(=O)Nc1ccncc1,17.4%
12,C=CCNC(=O)c1cc2c(=O)n3cc(C)ccc3nc2nc1NCC1CCCO1 (centres unmarked),-82%
13,Cc1ccc(S(=O)(=O)NCCC(=O)NC2CCCC2)cc1,1.28%
14,CN1CCN(C(=O)/C(=C/c2ccc([N+](=O)[O-])cc2)NC(=O)c2ccccc2)CC1,-90.4%
15,CCOc1ccc(C(=O)C2CCN(C(=O)c3ccc([N+](=O)[O-])cc3)CC2)cc1,-81.1%
16,CCCN1Cc2cccc(C(N)=O)c2C1=O,3.15%
17,O=C(NC(CC(=O)N1CCN(c2ccccc2O)CC1)c1ccccc1)c1ccccc1Cl (centres unmarked),-15.6%
18,CCn1c(C)cc(C(=O)CSc2nnnn2C2CCCC2)c1C,-9.53%
19,O=C(/C=C/c1ccc(F)cc1)NCCNC(=O)/C=C/c1ccc(F)cc1,16.8%

row,Compound,"hERG current change (%, negative = inhibition) at 1uM"
1,COc1ccc(NC(=O)CNC(c2ccccc2)c2ccccc2)cc1.O=C(O)C(=O)O,14.5%
2,Cc1onc(-c2ccccc2Cl)c1C(=O)N1CCN(c2ccccc2)CC1,1.1%
3,N#Cc1cn(CCCOc2ccccc2)c2ccccc12,11.3%
4,Cc1cc2oc3c(c(=O)c2cc1C)C(c1ccc(C(C)C)cc1)N(CCCN1CCOCC1)C3=O (centres unmarked),13%
5,C/C(Cn1nc([N+](=O)[O-])cc1C)=N\NC(=O)COc1c(Cl)cc(Cl)cc1Cl,-23.8%
6,O=C(Nc1c(C(=O)N2CCOCC2)oc2ccccc12)c1cccc([N+](=O)[O-])c1,11.4%
7,COCCOC(=O)C1=C(N)Oc2c(c(=O)oc3ccccc23)[C@@]12C(=O)Nc1ccccc12,12.1%
8,CCOc1ccccc1CN1CCN(Cc2ccon2)CC1CCO (centres unmarked),-7.08%
9,COCCNC(=O)c1cccc(OC2CCN(Cc3ccc(F)c(OC)c3)CC2)c1,4.26%
10,CCN(Cc1ccccc1)CC(O)COC(c1ccc(OC)cc1)c1ccc(OC)cc1 (centres unmarked),-32.9%
11,CCN(CC)CCCNC(=O)c1nn(-c2cccc(OC)c2)c(=O)c2ccccc12,-66.9%
12,CCOC(=O)Cn1c2c(c(=N)c3ccccc31)CCC2.Cl,12.7%
13,COc1ccc(S(=O)(=O)N2CCN(C3CCN(Cc4ccccc4)CC3)CC2)cc1,-15.6%
14,COc1ccc(/C=C2\N=C3CCCCCN3C2=O)cc1OC,14.8%
15,C=CCn1c(=N)c(C(=O)OCC)cc2c(=O)n3cccc(C)c3nc21,-73.7%
16,COc1ccc2c(c1)c1c(n2C(C)=O)C(OC(C)=O)=NCC1,2.42%
17,O=C(CCn1c(=O)c2ccccc2n(Cc2cccnc2)c1=O)NCc1ccc2c(c1)OCO2,9.51%
18,CCCc1[nH]n(-c2nc3ccccc3s2)c(=O)c1C=NCCN1CCOCC1,-4.58%
19,Cc1ccc(CSCc2ccc(C(=O)NCCCN3CCOCC3)o2)cc1,-21.2%

row,Compound,"hERG current change (%, negative = inhibition) at 1uM"
1,COC(=O)c1cc(Br)c(=O)n(-c2ccc(F)cc2)c1,-70.1%
2,O=C(CN1CCN(C(=O)N2CCCCC2)CC1)Nc1ccc(F)cc1,-76.5%
3,N#Cc1cccc(NC(=O)c2ccc(S(=O)(=O)N3CCOCC3)cc2)c1,0.709%
4,Cc1cc(NC(=O)CCC(=O)N(c2cccnc2)C(C(=O)NC2CCCC2)c2ccccc2F)no1 (centres unmarked),8.56%
5,COCCCN1C(=O)C(=O)/C(=C(/O)c2ccc(S(=O)(=O)N3CCCCC3)cc2)C1c1cccc(OC)c1 (centres unmarked),2.22%
6,CCC(C)NCCCCOc1ccc(Br)cc1.O=C(O)C(=O)O (centres unmarked),-0.232%
7,C/C(=N/NC(=O)c1ccc(Br)o1)c1cccc(NC(=O)c2ccc(C)o2)c1,-58%
8,COc1ccc(Cl)cc1N(C)C(=O)CCNC(=O)Cn1cnc2ccccc2c1=O,11.2%
9,Cc1ccc(OCC(O)CN2CCN(c3ccc(C)cc3)CC2)cc1 (centres unmarked),-3.83%
10,CCN(CC)c1ccc(NC(=O)CN2CCN(CC(=O)Nc3ccc(F)cc3)CC2)cc1,-84.5%
11,O=S(=O)(NC1CCCCCCC1)c1ccc(F)cc1,12.2%
12,O=C(COc1nncc2ccccc12)NCCC1=CCCCC1,9.4%
13,Cn1c(=O)[nH]c(=O)c2c1nc(SCCN1CCOCC1)n2CCCc1ccccc1,-6.15%
14,O=C(Nc1nc(-c2ccc3c(c2)OCCO3)cs1)C1CCCC1,8.23%
15,CCn1c(SCC(=O)c2ccc3c(c2)OCCO3)nnc1C(C)C,7.74%
16,Cc1cccc(OCC(=O)Nc2ccc3c(c2)nc(CCN2CCC(C)CC2)n3C)c1,-47.9%
17,COc1cccc(NC(=O)C(Sc2nc3ccccc3c(=O)n2CC(C)C)c2ccccc2)c1 (centres unmarked),6.46%
18,CCc1ccc(CN2CCC(n3nccc3NC(=O)c3ccccc3Cl)CC2)cc1,-92.3%
